Screening results deposited in PubChem BioAssay by National Center for Advancing Translational Sciences (NCATS).
A selection: hits, their analogues and other compounds. The true share with any hit is near 19%.
HT1080 IDH1KD tx = HT-1080 IDH1 knockdown cell toxicity (counter line); Potency, µM (series often up to 46.1 µM), inactives show top-dose activity, negative = toxicity, usual class: cytotoxic; HT-1080 IDH1 knockdown viability, ATP luminescence, 48 h; 360,000 compounds, 2% hits;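 further: potency means the concentration at half of the fitted maximal effect; 0% = DMSO wells and -100% = cell-free medium wells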
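Assay cells: HT-1080 with IDH1 knockdown, 750 per well, RPMI/5% FBS. Exposure: 48 h at 37 °C following 2 h pre-incubation. Read: CellTiter-Glo luminescence; fitted concentration-response, curve class assigned.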
DT40 TDP1 no CPT = qHTS for Inhibitors of human tyrosyl-DNA phosphodiesterase 1 (TDP1): qHTS in cells in absence of CPT. 420,000 compounds, 15% hits. DT40 Tdp1-/- hTDP1 cells, no CPT, ATP luminescence, 48 h. AID 686978, 2013. Potency, µM (titrated, usually from 46.2 µM), without a hit: at the highest dose activity change, negative = growth inhibition, hits mostly inhibitors; further: potency means the concentration at half of the fitted maximal effect; nearly all actives have a fitted effect of over 55% in size
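Cells were dispensed at 400 per well, compounds added by pin tool, plates incubated ≥48 hr at 37 °C, then CellTiter-Glo added for 30 min at room temperature before luminescence reading. Line: DT40 Tdp1-/- complemented with hTDP1; camptothecin omitted.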
IL-1B inflam inh = inflammasome signaling inhibition, IL-1 beta readout; activity change, % at 57.5 µM; THP-1 LPS/ATP IL-1B secretion, AlphaLISA, 16 h; hits give low values; 360,000 compounds, 4.7% hits; AID 743279; in the data active means activity change below about -50%; inconclusive means mostly about -30% to -49%
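THP-1 cells pretreated 1 hr with compounds (up to 57.5 uM final), then stimulated with LPS (250 ng/mL final) plus ATP (1.25 mM final); secreted IL-1B measured by AlphaLISA after 16 hr, decreased signal indicating inhibition.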
TDP1 cell CPT = growth inhibition of DT40 Tdp1-/-;hTDP1 cells with camptothecin (screen for TDP1 inhibitors); Potency, µM (series often up to 46.2 µM), inactives show top-dose activity change, negative = growth inhibition, hits mostly inhibitors; AID 686979; 420,000 compounds, 12% hits; chicken DT40 Tdp1-/-;hTDP1 cells + 20 nM CPT, ATP luminescence, 48 h; further: potency means the concentration at half of the fitted maximal effect; nearly all actives have a fitted effect of over 55% in size
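Chicken DT40 Tdp1-/- cells stably complemented with human TDP1 were seeded at 400 cells/well in medium containing 20 nM camptothecin, exposed to pin-transferred compounds, and grown at 37 °C for at least 48 hr. Viability was read as ATP luminescence.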
HT1080-NT tox = kills 2HG-producing HT-1080-NT fibrosarcoma cells | HT-1080-NT fibrosarcoma viability, CellTiter-Glo ATP luminescence, 48 h | Potency, µM (titrated, usually from 46.1 µM), inactives show at the highest dose activity, negative = less viability, usual class: cytotoxic | 360,000 compounds, 1.6% hits;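 further: NT is the 2HG producing partner of a matched IDH1 knockdown line; potency means the concentration at half of the fitted maximal effect; 0% = DMSO-treated cells and -100% = media-only wells without cells; nearly all actives have a fitted effect of over 55% in size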
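A 48-hour cytotoxicity screen used HT-1080-NT cells plated 2 hours before compound delivery. ATP-based CellTiter-Glo luminescence measured viability, normalized to DMSO and no-cell controls.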
* marks the source's active call; other numbers are inactive results; ? = inconclusive; nt = not tested or not shown; [ ] = dose if it differs, or a comment. Unless noted, the call rests on the fitted dose curve; in most records, active means well fitted curve in the direction sought with a large enough effect; inconclusive means small, poorly fitted or top-dose-only effect, or another doubt; inactive means no such curve, though single readings can be large; an effect the other way counts as inactive or inconclusive. Unless noted, on the % scale 0 is the no-effect control and ±100 the full control effect.

SMILES	HT1080 IDH1KD tx	DT40 TDP1 no CPT	IL-1B inflam inh	TDP1 cell CPT	HT1080-NT tox
Cc1ccc2cc(CN(Cc3nnnn3C3CCCCC3)CC3CCCO3)c(=O)[nH]c2c1 (stereo not given)	?	16µM*	-9	15µM*	-2%
CCc1nc2c(OCCOc3ccc(F)cc3)cccn2c1N(C)C(=O)CC(C)C	3%	10µM*	-2	16µM*	0%
C[C@H](NC(=O)[C@@H]1CCCN1C(=O)[C@@H]1CCCN1C(=O)c1cccc2ccccc12)c1ccccc1	5%	?	51	-28%	-1%
COc1cc(Cl)ccc1OCc1cc(C(=O)NCC(C)c2ccccc2)no1 (stereo not given)	-1%	-10%	0	-30%	-3%
CN(Cc1ccccc1)C(=O)c1[nH]cnc1C(=O)Nc1ccccc1F	17%	-8%	2	-6%	18%
Cc1cc(Br)ccc1NC(=O)COC(=O)c1ccccc1OCC(N)=O	nt	-15%	nt	-4%	nt
COc1ccc(OC)c(C(=O)N2CCc3c(cnc(C)c3CNS(=O)(=O)N(C)C)C2)c1	nt	-11%	nt	6%[9.04 µM]	nt
CC(C)C(=O)Nc1ccc(Sc2ccc(F)cc2)cc1	-4%	16µM*	-3	16µM*	2%
CC(=O)Nc1cccc(-c2nc3ccccc3s2)c1	-27%	-8%	-21	-9%	-29%
CCc1nc2c(OCc3cc(Cl)cc(Cl)c3)cccn2c1N(C)C(=O)CC(C)C	?	?	-28	26µM*	?
COc1cc(CN(C(=O)c2ccc(C)cc2)c2ccccn2)cc(OC)c1OC	nt	21µM*	nt	18µM*	nt
O=C(NCc1ccccc1)C1CCN(S(=O)(=O)c2cc([N+](=O)[O-])ccc2Cl)CC1	-12%	-31%	-4	?	-5%
CCOc1ccc(CCNC(=O)c2cnc3sc(N4CCCCCC4)nn3c2=O)cc1	nt	18µM*	nt	18µM*	nt
NC(=O)NOCc1ccccc1F	16%	-5%	-12	-11%	20%
N#CCC(=O)N/N=C/c1cc(-c2ccccc2)n(-c2ccc(Cl)cc2)c1-c1ccccc1	21µM*	?	29	?	?
N#Cc1ccc(-c2nc3ccc(Br)cn3c2Cc2ccccc2)cc1	-11%	9.2µM*	-7	12µM*	-10%
CN1C[C@@H]2C(c3ccc(C(F)(F)F)cc3)C3(c4ccccc4)CC2(C3)[C@H]1c1ccccc1 (stereo not given in full)	12%	16µM*	15	?	11%
CCCN(C(=O)C1CCN(S(=O)(=O)c2c(C)noc2/C=C/c2ccc(C)cc2)CC1)c1ccccc1F	nt	23µM*	nt	?	nt
COc1cc(C(=O)NCC(=O)NCC2COc3ccccc3O2)cc(OC)c1OC (stereo not given)	2%	0%	3	-7%	0%
CCOC(=O)C1=CC[C@@H](c2cc(OC)c(OC)c(OC)c2)N(S(=O)(=O)c2ccc(C)cc2)[C@H]1C(=O)OCC	7%	?	5	26µM*	15%
CCN(c1ccc(NC(=O)COC(=O)C(C)N=C2NS(=O)(=O)c3ccccc32)cc1)C(C)C (stereo not given)	-8%	-17%	?	3%	2%
CC1CCCCN1CC(O)COCCC12CC3CC(CC(C3)C1)C2 (stereo not given)	?	18µM*	-61*	15µM*	?
COc1ccc(CCNC2CC(=O)N(CCc3ccc(OC)c(OC)c3)C2=O)cc1OC (stereo not given)	-12%	0%	-3	-5%	-5%
CCOC(=O)C1=NNC(C(=O)c2ccc(C)cc2)C1c1ccc(OC)cc1 (stereo not given)	-6%	?	-15	?	-12%
NS(=O)(=O)c1ccc(CCNC(=O)c2ccc3nccnc3c2)cc1	11%	-23%	44	-8%	7%
SMILES	HT1080 IDH1KD tx	DT40 TDP1 no CPT	IL-1B inflam inh	TDP1 cell CPT	HT1080-NT tox
CC[n+]1c(/C=C/N(C)c2ccccc2)n(-c2ccccc2)c2ccc(-c3nc4ccccc4s3)cc21	5.8µM*	0.73µM*	-102*	0.82µM*	?
CN1C(=O)c2ccccc2Sc2ccc(NC(=O)COc3ccc(Cl)cc3)cc21	nt	12µM*	nt	21µM*	nt
C=CCn1c(=NC(=O)c2cccs2)sc2cccc(OC)c21	-27%	16µM*	23	?	-24%
Cc1cc(CN(C)C(=O)c2cc(COc3ccc(F)cc3Cl)on2)n[nH]1	-3%	?	-24	7%	4%
CCn1c(SCC(=O)N/N=C(/C)c2ccncc2)nc2ccccc21	-2%	?	14	3%	-4%
CC(CCc1ccccc1)NC(=O)COC(=O)C12CC3CC(CC(Br)(C3)C1)C2 (stereo not given)	2%	?	14	?	0%
Cc1ccc(NC(=O)CN(C)C(=O)C2CSC3(C)CCC(=O)N23)cc1 (stereo not given)	-6%	-11%	-3	2%	-3%
C/C(=N\Nc1nc(-c2ccccn2)nc2ccccc12)c1ccc(F)cc1	?	5.8µM*	148	2.6µM*	-28%
CCOC(=O)N1CCC(N2C(=O)c3ccccc3C2Nc2ccc(C)cc2)CC1 (stereo not given)	-8%	?	7	?	4%
COc1ccc(CC(=O)Nc2ccc3nc(Nc4cccc(Cl)c4)cc(C)c3c2)cc1OC	nt	16µM*	nt	18µM*	nt
COc1ccc(/C=C/c2ccc3ccccc3[n+]2C)c(OC)c1OC	nt	1.1µM*	nt	1.4µM*	nt
COc1ccc(C(=O)c2ccccc2)c(OCC(=O)NC2CC2)c1	-14%	?	10	?	-4%
CCN(CC)C(=O)c1cc([N+](=O)[O-])cc2c1-c1ccc([N+](=O)[O-])cc1C2=C(C#N)C#N	-4%	16µM*	-16	0.65µM*	-13%
CC1(C)CC(=O)C=C(c2ccc(-c3ccccc3)cc2)C1=O	-13%	26µM*	-7	?	-7%
Oc1ccccc1Nc1nc(-c2ccccc2O)nc2ccccc12	-17%	-30%	29	-2%	-13%
Cc1ccc(S(=O)(=O)N2[C@@H](CO)CO[C@H]2CC(=O)c2cccs2)cc1	-2%	?	-7	?	-2%
CCn1c(-c2ccccc2F)nc2cc(NC(C)=O)cc(C(=O)N(C)Cc3cn(C)nc3C)c21	nt	-14%	nt	24%[9.04 µM]	nt
Cn1ncc2c(Nc3ccc(O)cc3)nc(Cl)nc21	?	-5%	35	-3%	-23%
